Assay [1] in a line: qHTS profiling for inhibitors of Plasmodium falciparum (3D7) proliferation (AID 743322).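 Further: infected erythrocytes exposed to compound for 72 h before lysis; 100% = DMSO vehicle wells and 0% = 0.29 µM artemisinin.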 To be noted: P. falciparum 3D7 proliferation; at 28.7 µM (top of the series). A digest of the protocol:
(§1)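 Erythrocytes infected with P. falciparum (0.3% parasitemia, 2.5% hematocrit) incubated with compounds 72 h at 37 C, 5% CO2. Lysis with saponin/Triton buffer containing SYBR Green I, overnight at room temperature in the dark; DNA fluorescence (485/535 nm) normalised to 0.29 uM artemisinin and DMSO.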

Assay [2] in a line: qHTS profiling for inhibitors of Plasmodium falciparum (DD2) proliferation (AID 743323). Conditions: lower = more inhibition; at 28.7 µM (top of the series). Put shortly: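 SYBR Green fluorescence (ex 485, em 535 nm) of lysed cultures gives parasite DNA content; wells normalized to artemisinin (0.29 uM) and DMSO controls. Infected red cells: 0.3% parasitemia, 2.5% hematocrit, 72 h, 37 C.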

The nature of assay [3]: qHTS profiling for inhibitors of Plasmodium falciparum (HB3) proliferation (AID 743324).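 Further: 100% = DMSO vehicle wells and 0% = artemisinin-treated control wells.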 Conditions: Plasmodium falciparum HB3 blood-stage proliferation; at 28.7 µM (top of the series). Put shortly:
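P. falciparum HB3 grown in erythrocytes (0.3% parasitemia, 2.5% hematocrit final) with compound for 72 h at 37 C, 5% CO2. Parasite DNA detected by SYBR Green after saponin/triton lysis overnight; normalized to 0.29 uM artemisinin and DMSO.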
(In general: Quantitative high-throughput screening tests each substance at several concentrations.)

Assay [4] is described as follows: qHTS profiling of the MIPE4 collection as inhibitors of Plasmodium falciparum (3D7) proliferation (AID 743344).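 Further: scaled between DMSO vehicle wells and 0.29 µM artemisinin as full inhibition.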 Conditions: P. falciparum 3D7 in erythrocytes, SYBR Green DNA fluorescence, 72 h; at 28.5 µM (top of the series) unless noted. Put shortly: as §1
Assay [5] in a line: qHTS profiling of the MIPE4 collection as inhibitors of Plasmodium falciparum (DD2) proliferation (AID 743345). Conditions: P. falciparum Dd2 in erythrocytes, SYBR Green DNA, 72 h; at 28.5 µM (top of the series) unless noted. A digest of the protocol: as §1
A short description of assay [6]: High-throughput drug toxicity screening in the BPDCN cell line Gen2.2 (AID 1224824).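 Further: cells exposed to compounds for 48 h before reading.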 Conditions: Gen2.2 BPDCN cells; at 45.8 µM (top of the series) unless noted. A digest of the protocol: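 Gen2.2 cells (500/well) in phenol red-free RPMI with 10% FBS were exposed to compounds for 48 h at 37 °C, 5% CO2. Viability was read by CellTiter-Glo luminescence and normalized to DMSO (100%) and 9.2 uM bortezomib (0%).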

A short description of assay [7]: High-throughput drug toxicity screening in the BPDCN cell line Cal-1 (AID 1224825). To be noted: Cal-1 BPDCN cell viability, qHTS; at 45.8 µM (top of the series) unless noted. Put shortly:
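500 Cal-1 cells/well, RPMI + glutamine + 10% FBS (phenol red-free); cpd added by pin tool; 48 h, 37C, 5% CO2; CTG 15 min RT, lumi read. Normalised: DMSO 100%, bortezomib 9.2 uM 0%.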

Assay [8] in a line: qHTS profiling of the MIPE4 collection as inhibitors of Plasmodium falciparum (DD2) proliferation (Rep 2) (AID 743346). Conditions: P. falciparum Dd2 in erythrocytes, SYBR Green DNA, 72 h; at 28.5 µM (top of the series) unless noted. Put shortly: as §1
Assay [9] in a line: qHTS profiling of the MIPE4 collection as inhibitors of Plasmodium falciparum (HB3) proliferation (AID 743347).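 Further: plate controls were DMSO vehicle wells for no effect and artemisinin wells for full effect.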 Conditions: P. falciparum HB3 in erythrocytes, SYBR Green DNA, 72 h; at 28.5 µM (top of the series) unless noted. Put shortly: as §1

The structures appear in SMILES notation.

On to `CC(C)[C@H](C(=O)Nc1ccc(C(=O)NO)cc1)c1ccccc1`, for which the remaining parasite growth % (stronger effect = lower value) in assay [1] was -0.0537%. In addition, in assay [2], the activity, percent of control is 0.199%. Also, the remaining proliferation (% of control), lower = more inhibition in [3] was 0.544%. Moreover, in assay [4], the parasite growth, % of DMSO control was 5.04%. Also, in assay [5], the parasite growth remaining, % of DMSO control (lower = more inhibition) is 6.95%. Also, the cell viability, % of control (lower = more cytotoxic) in assay [6] was 13.6%. Besides, in assay [7], the viability (% of control) came to 6.36%.
For the compound `C#Cc1cccc(Nc2ncnc3cc(OC)c(OCCCCCCC(=O)NO)cc23)c1`, the remaining parasite growth % (stronger effect = lower value) in assay [1] is -1.67%. The activity, percent of control in assay [2] was determined as 0.0372%. The remaining proliferation (% of control), lower = more inhibition in assay [3] was -0.395%. In assay [4], this compound had a parasite growth, % of DMSO control of 5.53%. Also, the parasite growth remaining, % of DMSO control (lower = more inhibition) in assay [5] was determined as 6.37%. The parasite growth, % of control (lower = inhibition) in [8] was 11.2%. Moreover, the growth, % of control in assay [9] came out at 3.1%. The cell viability, % of control (lower = more cytotoxic) in [6] was determined as 44.2%. For the same compound, the viability (% of control) in assay [7] amounted to 3.6%.
For the compound `COc1cc2c(Oc3ccc(NC(=O)C4(C(=O)Nc5ccc(F)cc5)CC4)cc3F)ccnc2cc1OCCCN1CCOCC1`, in assay [1], the remaining parasite growth % (stronger effect = lower value) was -2.01%. Besides, in [2], the activity, percent of control is -0.633%. Also, the remaining proliferation (% of control), lower = more inhibition in [3] is -0.88%. Also, in [4], the parasite growth, % of DMSO control was 7.43%. For the same compound, the parasite growth remaining, % of DMSO control (lower = more inhibition) in assay [5] came out at 5.88%. The compound also returned a parasite growth, % of control (lower = inhibition) in assay [8] of 20.2%. Further, the growth, % of control in [9] came out at 8.86%. Moreover, the cell viability, % of control (lower = more cytotoxic) in assay [6] came to 10.2%. Moreover, the viability (% of control) in [7] was found to be 4.49%.
In the case of `C=C1C(=CC=C2CCC[C@]3(C)[C@@H]([C@H](C)C=C[C@H](C)C(C)C)CC[C@@H]23)C[C@@H](O)C[C@@H]1O`, the remaining parasite growth % (stronger effect = lower value) in assay [1] stood at 88.6%. Further, in assay [2], the activity, percent of control came to 102%. Besides, the remaining proliferation (% of control), lower = more inhibition in [3] amounted to 92.2%. The parasite growth, % of DMSO control in assay [4] stood at 6.24%. Further, the parasite growth remaining, % of DMSO control (lower = more inhibition) in assay [5] is 7.23%. The parasite growth, % of control (lower = inhibition) in [8] came out at 7.88%. Besides, the growth, % of control in [9] came out at 9.22%. Further, the cell viability, % of control (lower = more cytotoxic) in assay [6] worked out at 104%. Also, the viability (% of control) in [7] was found to be 5.8%.
For `Fc1cc(-c2cccc3ncc(-c4cnn(C5CCNCC5)c4)nc23)cc(F)c1CN1CCOCC1`, the cell viability, % of control (lower = more cytotoxic) in assay [6] was 5.16%. In [7], this compound displayed a viability (% of control) of 5.7%.
In the same order, the values of `CCCNC(=O)Nc1ccc(Oc2ncnc3cc(OC)c(OC)cc23)cc1Cl` are 69.6% and 92.7%.
In the case of `Cc1cc(Nc2cc(N3CCN(C)CC3)nc(C=Cc3ccccc3)n2)n[nH]1`, the remaining parasite growth % (stronger effect = lower value) in assay [1] stood at 0.147%. The activity, percent of control in assay [2] amounted to 3.11%. Besides, the remaining proliferation (% of control), lower = more inhibition in [3] came to 0.814%. The compound also gave a parasite growth, % of DMSO control in assay [4] of 5.15% [at 57.5 µM]. Further, the parasite growth remaining, % of DMSO control (lower = more inhibition) in [5] turned out to be 6.9% [at 57.5 µM]. The parasite growth, % of control (lower = inhibition) in assay [8] amounted to 8.07% [at 57.5 µM]. In assay [9], this compound had a growth, % of control of 2.5% [at 57.5 µM]. Besides, the cell viability, % of control (lower = more cytotoxic) in assay [6] was 9.99% [at 92.2 µM]. In assay [7], the viability (% of control) turned out to be 3.23% [at 92.2 µM].
As for `CC(C)C[C@H](NC(=O)CNC(=O)c1cc(Cl)ccc1Cl)B(O)O`, in [1], the remaining parasite growth % (stronger effect = lower value) was -0.752%. Moreover, the activity, percent of control in [2] is -0.333%. Further, the remaining proliferation (% of control), lower = more inhibition in assay [3] is -0.908%. In [4], this compound returned a parasite growth, % of DMSO control of 5.16%. The compound also came in with a parasite growth remaining, % of DMSO control (lower = more inhibition) in assay [5] of 7.7%. The compound also showed a parasite growth, % of control (lower = inhibition) in assay [8] of 7.79%. This compound also showed a growth, % of control in assay [9] of 3.75%. Further, in assay [6], the cell viability, % of control (lower = more cytotoxic) was 2.43%. The compound also showed a viability (% of control) in [7] of 4.79%.
Take `Cc1nc2cnc3ccc(C#Cc4cccnc4)cc3c2n1-c1ccc(C(C)(C)C#N)cc1`: the remaining parasite growth % (stronger effect = lower value) in assay [1] is -1.11%. In addition, the activity, percent of control in assay [2] was found to be 0.126%. Also, the remaining proliferation (% of control), lower = more inhibition in assay [3] was -0.656%. The parasite growth, % of DMSO control in assay [4] was 4.38%. The parasite growth remaining, % of DMSO control (lower = more inhibition) in assay [5] turned out to be 7.19%. In assay [8], this compound gave a parasite growth, % of control (lower = inhibition) of 13.9%. For the same compound, in assay [9], the growth, % of control amounted to 3.51%. In [6], the cell viability, % of control (lower = more cytotoxic) was 3.34%. In [7], this compound had a viability (% of control) of 16.6%.
On to `CS(=O)(=O)N1CCN(Cc2cc3nc(-c4cccc5[nH]ncc45)nc(N4CCOCC4)c3s2)CC1`, for which the cell viability, % of control (lower = more cytotoxic) in assay [6] was 27.2%. The compound also had a viability (% of control) in [7] of 27.7%.
With `CC(C)=CCCC(C)=CCCC(C)=CCSc1ccccc1C(=O)O`, the remaining parasite growth % (stronger effect = lower value) in assay [1] was determined as 101%. Further, the activity, percent of control in [2] was found to be 118%. Moreover, in assay [3], the remaining proliferation (% of control), lower = more inhibition was determined as 92%. The parasite growth, % of DMSO control in assay [4] was 22.6%. The parasite growth remaining, % of DMSO control (lower = more inhibition) in assay [5] came out at 25.3%. The compound further came in with a parasite growth, % of control (lower = inhibition) in assay [8] of 33.1%. In assay [9], this compound displayed a growth, % of control of 15.5%. For the same compound, the cell viability, % of control (lower = more cytotoxic) in assay [6] was 9.26%. In [7], this compound came in with a viability (% of control) of 19%.

The values above are taken from PubChem BioAssay (NCATS).
